Compound: Cc1ccc(-c2ccc3c(ccc4sc5c(c43)NC[C@@H](C)NC5=O)n2)cn1
Experiment: kinase activity remaining relative to vehicle control; higher = less inhibition
Protocol: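 In vitro radiometric kinase profiling of the MK2 inhibitor PF-3644022 at 0.1, 1 and 10 µM against a panel of kinases (MRC International Centre for Kinase Profiling, Dundee). Read-out is % kinase activity remaining relative to the vehicle control, mean of n=2.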

UniProt Q14012, sequence (Q14012 whole entry, looked up): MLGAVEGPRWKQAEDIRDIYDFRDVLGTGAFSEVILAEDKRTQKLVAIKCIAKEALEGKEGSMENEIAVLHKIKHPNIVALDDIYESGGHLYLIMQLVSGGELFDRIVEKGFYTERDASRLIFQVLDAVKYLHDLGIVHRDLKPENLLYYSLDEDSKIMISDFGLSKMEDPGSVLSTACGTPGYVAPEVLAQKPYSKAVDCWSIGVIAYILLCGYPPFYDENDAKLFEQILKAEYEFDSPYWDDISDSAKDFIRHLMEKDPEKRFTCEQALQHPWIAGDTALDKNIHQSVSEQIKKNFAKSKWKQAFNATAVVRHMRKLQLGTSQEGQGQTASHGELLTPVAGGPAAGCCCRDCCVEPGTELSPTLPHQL
UniProt O14757, sequence (O14757 whole entry, looked up): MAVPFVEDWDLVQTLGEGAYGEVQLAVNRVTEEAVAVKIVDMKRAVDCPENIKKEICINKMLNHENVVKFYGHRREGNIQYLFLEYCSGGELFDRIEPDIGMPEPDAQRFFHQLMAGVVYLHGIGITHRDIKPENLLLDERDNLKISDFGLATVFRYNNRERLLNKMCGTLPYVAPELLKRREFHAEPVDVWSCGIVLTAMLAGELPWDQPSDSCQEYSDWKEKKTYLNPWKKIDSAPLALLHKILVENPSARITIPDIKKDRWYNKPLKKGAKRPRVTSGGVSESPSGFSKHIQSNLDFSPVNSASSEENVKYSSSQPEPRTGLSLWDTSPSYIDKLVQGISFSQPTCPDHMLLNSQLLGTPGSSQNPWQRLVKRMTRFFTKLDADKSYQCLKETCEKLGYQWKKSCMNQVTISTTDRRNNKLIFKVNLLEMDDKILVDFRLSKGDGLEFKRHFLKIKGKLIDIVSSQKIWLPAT
UniProt P17948, sequence (P17948 whole entry, looked up): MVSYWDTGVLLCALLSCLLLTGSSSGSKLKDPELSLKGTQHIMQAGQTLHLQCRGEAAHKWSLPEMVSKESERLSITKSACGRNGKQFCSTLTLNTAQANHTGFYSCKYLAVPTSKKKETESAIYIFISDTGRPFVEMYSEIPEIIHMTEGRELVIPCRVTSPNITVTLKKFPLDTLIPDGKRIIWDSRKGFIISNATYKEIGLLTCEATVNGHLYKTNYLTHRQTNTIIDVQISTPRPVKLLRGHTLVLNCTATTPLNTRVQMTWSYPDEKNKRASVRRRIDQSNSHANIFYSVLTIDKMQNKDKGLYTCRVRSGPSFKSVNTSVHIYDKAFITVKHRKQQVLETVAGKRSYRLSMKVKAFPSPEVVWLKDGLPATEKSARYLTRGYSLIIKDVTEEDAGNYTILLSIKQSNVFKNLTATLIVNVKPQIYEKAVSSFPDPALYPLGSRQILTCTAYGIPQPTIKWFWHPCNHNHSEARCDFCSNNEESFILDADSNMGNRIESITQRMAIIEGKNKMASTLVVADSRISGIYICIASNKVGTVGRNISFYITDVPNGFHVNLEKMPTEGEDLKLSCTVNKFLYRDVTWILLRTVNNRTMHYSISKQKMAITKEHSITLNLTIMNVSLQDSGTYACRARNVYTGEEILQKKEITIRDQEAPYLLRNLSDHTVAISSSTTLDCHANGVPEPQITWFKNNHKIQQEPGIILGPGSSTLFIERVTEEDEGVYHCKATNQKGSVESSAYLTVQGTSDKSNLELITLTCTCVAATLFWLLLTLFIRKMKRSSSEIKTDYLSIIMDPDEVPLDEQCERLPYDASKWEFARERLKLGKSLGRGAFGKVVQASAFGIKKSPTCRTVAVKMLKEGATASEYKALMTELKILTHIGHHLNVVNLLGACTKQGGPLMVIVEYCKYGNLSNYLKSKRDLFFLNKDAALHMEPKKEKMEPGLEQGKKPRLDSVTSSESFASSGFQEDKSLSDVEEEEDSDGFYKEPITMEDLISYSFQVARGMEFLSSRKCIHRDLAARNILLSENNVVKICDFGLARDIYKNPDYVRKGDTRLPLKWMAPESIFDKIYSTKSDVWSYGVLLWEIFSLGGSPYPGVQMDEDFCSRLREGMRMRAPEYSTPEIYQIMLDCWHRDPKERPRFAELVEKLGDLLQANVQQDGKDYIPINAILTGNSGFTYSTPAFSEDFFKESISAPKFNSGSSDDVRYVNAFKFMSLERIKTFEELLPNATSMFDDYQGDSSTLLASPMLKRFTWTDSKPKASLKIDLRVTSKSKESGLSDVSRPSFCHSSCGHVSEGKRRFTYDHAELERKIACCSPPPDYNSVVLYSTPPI
UniProt Q13177, sequence (Q13177 whole entry, looked up): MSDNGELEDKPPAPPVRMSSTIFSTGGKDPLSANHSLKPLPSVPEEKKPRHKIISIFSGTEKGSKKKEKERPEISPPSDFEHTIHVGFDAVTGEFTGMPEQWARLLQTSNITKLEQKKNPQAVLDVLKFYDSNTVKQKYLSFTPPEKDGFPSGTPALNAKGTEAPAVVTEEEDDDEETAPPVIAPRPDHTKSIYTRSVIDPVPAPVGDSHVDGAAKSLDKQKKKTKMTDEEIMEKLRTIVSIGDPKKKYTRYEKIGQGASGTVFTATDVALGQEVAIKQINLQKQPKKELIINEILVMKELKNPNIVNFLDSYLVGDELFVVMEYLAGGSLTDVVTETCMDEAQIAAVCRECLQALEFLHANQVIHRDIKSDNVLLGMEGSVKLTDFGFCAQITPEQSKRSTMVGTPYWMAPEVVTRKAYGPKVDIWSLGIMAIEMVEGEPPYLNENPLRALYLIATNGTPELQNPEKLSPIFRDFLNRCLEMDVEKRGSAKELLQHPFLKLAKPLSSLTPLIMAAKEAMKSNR
UniProt Q9H422, sequence (Q9H422 whole entry, looked up): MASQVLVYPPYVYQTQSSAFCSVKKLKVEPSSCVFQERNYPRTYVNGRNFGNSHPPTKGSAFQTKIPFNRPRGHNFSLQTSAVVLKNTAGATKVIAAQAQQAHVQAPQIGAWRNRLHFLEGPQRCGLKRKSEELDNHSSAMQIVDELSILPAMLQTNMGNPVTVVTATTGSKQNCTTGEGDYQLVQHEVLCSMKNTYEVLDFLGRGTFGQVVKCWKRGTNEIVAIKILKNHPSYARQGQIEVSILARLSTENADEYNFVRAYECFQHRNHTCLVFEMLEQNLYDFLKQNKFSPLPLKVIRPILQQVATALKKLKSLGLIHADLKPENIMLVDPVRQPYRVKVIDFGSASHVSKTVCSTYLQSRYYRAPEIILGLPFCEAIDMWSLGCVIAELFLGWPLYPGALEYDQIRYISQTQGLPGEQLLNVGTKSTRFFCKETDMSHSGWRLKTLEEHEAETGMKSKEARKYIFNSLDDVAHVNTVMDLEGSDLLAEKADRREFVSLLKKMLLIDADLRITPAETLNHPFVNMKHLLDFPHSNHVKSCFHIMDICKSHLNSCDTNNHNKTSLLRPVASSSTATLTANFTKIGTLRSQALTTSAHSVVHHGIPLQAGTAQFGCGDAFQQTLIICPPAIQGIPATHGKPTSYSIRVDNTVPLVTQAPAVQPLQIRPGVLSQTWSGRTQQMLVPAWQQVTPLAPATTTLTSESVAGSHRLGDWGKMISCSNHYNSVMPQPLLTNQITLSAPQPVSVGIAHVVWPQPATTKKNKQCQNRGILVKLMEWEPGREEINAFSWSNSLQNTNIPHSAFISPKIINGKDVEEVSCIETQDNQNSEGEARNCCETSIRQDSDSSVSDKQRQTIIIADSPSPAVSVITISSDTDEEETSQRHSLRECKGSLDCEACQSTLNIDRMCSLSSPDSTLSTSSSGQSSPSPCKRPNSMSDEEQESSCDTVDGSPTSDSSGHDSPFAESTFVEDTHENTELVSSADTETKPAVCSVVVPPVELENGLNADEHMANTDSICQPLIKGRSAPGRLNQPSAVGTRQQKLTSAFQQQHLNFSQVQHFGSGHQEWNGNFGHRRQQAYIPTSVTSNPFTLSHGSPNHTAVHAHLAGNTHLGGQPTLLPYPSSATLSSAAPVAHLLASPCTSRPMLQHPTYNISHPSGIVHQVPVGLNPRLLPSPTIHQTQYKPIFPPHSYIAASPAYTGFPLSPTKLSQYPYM

Target	kinase activity remaining (inhibitor concentration 0.1 µM)	kinase activity remaining (inhibitor concentration 1 µM)	kinase activity remaining (inhibitor concentration 10 µM)
CHK1 (UniProt O14757)	139%	109%	112%
CK1 delta	96%	96%	92%
PAK2 (UniProt Q13177)	102%	103%	93%
HIPK3 (UniProt Q9H422)	112%	108%	96%
Aurora A	126%	102%	84%
VEGFR1 (UniProt P17948)	112%	118%	65%
CAMK1 (UniProt Q14012)	96%	97%	68%

From the supplement of paper PMC6378613
